Bioassay records as filed in PubChem BioAssay.
hgDAF-12 ag = agonists of H. glycines DAF-12 nuclear receptor; 1.8% of 370,000 active; AID 687014; HEK293 GAL4-hgDAF12 UAS-luciferase reporter, agonist luminescence; normalized to butyrate control; activation, % at 6.8 µM;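 active = activation above a cutoff set at the mean of all screened compounds plus 3 SD, cut at about 10% in these data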
DAX1 inh-1 = inhibits human nuclear receptor DAX1. HEK293 Gal4-DAX1 luciferase reporter, luminescence. inhibition, % at 6.75 µM. 0.99% of 340,000 active;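 active = inhibition above the mean over all tested compounds plus 3 SD, cut at about 4.2% in these data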;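 note: inhibition shows as a rise in luminescence from relieved DAX1 repression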
ssDAF-12 act = activators of S. stercoralis DAF-12 nuclear receptor. HEK293 ssDAF-12/GRIP1 lit1-tk-luc reporter, luminescence; % of 3 µM dafachronic acid response. activation, % at 6.8 µM. 1% of 370,000 active. AID 652126;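 active = activation above the mean over all tested compounds plus 3 SD, cut at about 0.9% in these data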
hcDAF-12 act = activates DAF-12 receptor from parasite H. contortus; HEK293 hcDAF-12 lit1-tk-luc reporter, luminescence; 0% DMSO, 100% Δ7-dafachronic acid; activation, % at 6.8 µM; 1.4% of 370,000 active; AID 652067;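 active = activation above the mean of all tested compounds plus 3 SD, cut at about 5.5% in these data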
DAX1 inh-2 = blocks DAX1 repression of SF-1 activated StAR promoter; HEK293T StAR-luciferase reporter, SF-1/DAX-1 repression relief; inhibition, % at 6.8 µM; 1.1% of 370,000 active; AID 652010;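 active = inhibition above the mean over all tested compounds plus 3 SD, cut at about 3.6% in these data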;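 note: higher inhibition means more luminescence from relief of DAX-1 repression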
LXRb hcDAF ctr = activates human LXR-beta, counter-screen for hcDAF-12 agonists; activation, % at 6.8 µM; 3,400 tested, under 10 active; HEK293 Gal4-LXR tk-luc reporter, luminescence, 24 h; normalized: DMSO 0%, positive control 100%; shares compounds with hcDAF-12 act;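 active = mean percent activation of the reporter above a cutoff set as the average over tested compounds plus their standard deviation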
Target sequence (P55055 whole entry, looked up, the tested form may be a part): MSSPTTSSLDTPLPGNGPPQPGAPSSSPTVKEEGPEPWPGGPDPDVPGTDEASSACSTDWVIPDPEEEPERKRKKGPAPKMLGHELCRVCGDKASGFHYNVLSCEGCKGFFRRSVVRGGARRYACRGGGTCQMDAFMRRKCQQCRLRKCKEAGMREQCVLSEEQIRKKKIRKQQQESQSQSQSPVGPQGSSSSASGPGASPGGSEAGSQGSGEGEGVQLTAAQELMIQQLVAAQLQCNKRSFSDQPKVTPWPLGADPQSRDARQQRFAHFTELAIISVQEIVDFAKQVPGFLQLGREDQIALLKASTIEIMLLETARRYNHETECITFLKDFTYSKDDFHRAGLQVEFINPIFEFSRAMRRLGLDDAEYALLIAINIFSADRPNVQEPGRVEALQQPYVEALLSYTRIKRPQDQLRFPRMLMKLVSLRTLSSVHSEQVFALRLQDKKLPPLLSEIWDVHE
hcDAF12 conf = hcDAF-12 agonism, confirmation assay; shares compounds with hcDAF-12 act; 61% of 3,400 active; HEK293 hcDAF-12 lit1-tk-luc reporter, luminescence; % of Δ7-dafachronic acid response; activation, % at 6.8 µM;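 active = mean activation across triplicate tests above the threshold derived from the earlier primary screen, cut at about 5.5% in these data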
Hits are given with their value. A selection: hits, their analogues and other compounds. The true share with any hit is near 4.1%.

Results for CCOC(=O)N1CCN(C(=O)C[C@@H]2C(=O)N(Cc3ccc(OC)cc3)C3=CCN(C(=O)OC(C)(C)C)C[C@]32C(=O)OCC)CC1 ?
hgDAF-12 ag: inactive; ssDAF-12 act: inactive; hcDAF-12 act: inactive; DAX1 inh-2: inactive

How did CCc1cc(C(=O)Nc2ccc(C)cc2Br)cs1 do in these assays?
hgDAF-12 ag: 12.2; DAX1 inh-1: inactive; ssDAF-12 act: 1.6; hcDAF-12 act: 9.1; DAX1 inh-2: 3.7; LXRb hcDAF ctr: inactive; hcDAF12 conf: 12.0

What do the screens show for `CCC1CCCCN1CCCNC(=O)c1ccc2c(c1)NC(=O)CN2C` (stereo unspecified)?
hgDAF-12 ag: inactive; DAX1 inh-1: inactive; ssDAF-12 act: inactive; hcDAF-12 act: 8.8; DAX1 inh-2: inactive; LXRb hcDAF ctr: inactive; hcDAF12 conf: inactive

How did Cc1nnc(SCC(=O)c2ccc(Cl)cc2)n(N)c1=O do in these assays?
hgDAF-12 ag: inactive; DAX1 inh-1: inactive; ssDAF-12 act: inactive; hcDAF-12 act: 9.6; DAX1 inh-2: inactive; LXRb hcDAF ctr: inactive; hcDAF12 conf: inactive

What do the screens show for `COC(=O)c1ccc(-c2cc3onc(-c4ccccc4)c3c(=O)n2C)cc1`?
hgDAF-12 ag: inactive; DAX1 inh-1: inactive; ssDAF-12 act: inactive; hcDAF-12 act: inactive; DAX1 inh-2: inactive

Results for COc1ccc(-n2cnc3ccccc32)cc1 ?
hgDAF-12 ag: inactive; DAX1 inh-1: inactive; ssDAF-12 act: inactive; hcDAF-12 act: inactive; DAX1 inh-2: inactive

How did C/C(=N\Nc1ccccc1[N+](=O)[O-])c1ccccc1O do in these assays?
hgDAF-12 ag: inactive; DAX1 inh-1: 4.4; ssDAF-12 act: inactive; hcDAF-12 act: 6.9; DAX1 inh-2: inactive; LXRb hcDAF ctr: inactive; hcDAF12 conf: 14

How did COc1ccc(C(=O)CN2Cc3ccccc3C2=N)cc1 do in these assays?
hgDAF-12 ag: 12.6; DAX1 inh-1: inactive; ssDAF-12 act: 2.1; hcDAF-12 act: 17.6; DAX1 inh-2: inactive; LXRb hcDAF ctr: inactive; hcDAF12 conf: 9.5

What do the screens show for `C=CCNC(=O)CSc1nc2c(c(=O)[nH]1)CCCC2`?
hgDAF-12 ag: inactive; ssDAF-12 act: inactive; hcDAF-12 act: inactive; DAX1 inh-2: inactive

How did O=C(COc1ccccc1Cl)Nc1ccc(Cl)cn1 do in these assays?
hgDAF-12 ag: 15; DAX1 inh-1: inactive; ssDAF-12 act: 1.4; hcDAF-12 act: 9.0; DAX1 inh-2: inactive; LXRb hcDAF ctr: inactive; hcDAF12 conf: 11

Results for Cc1ccc(C2c3[nH]c4ccccc4c3C[C@H]3C(=O)N(c4ccccc4C(=O)N4CCC[C@@H]4C(=O)O)C(=O)N23)cc1 (stereo partly specified) ?
hgDAF-12 ag: inactive; DAX1 inh-1: inactive; ssDAF-12 act: inactive; hcDAF-12 act: 10.4; DAX1 inh-2: inactive; LXRb hcDAF ctr: inactive; hcDAF12 conf: inactive

How did O=C(c1ccc(Cl)c(Cl)c1)N1CCC(Oc2cccnc2)CC1 do in these assays?
hgDAF-12 ag: inactive; ssDAF-12 act: inactive; hcDAF-12 act: inactive; DAX1 inh-2: inactive

How did COc1ccc2nc(N3C(=O)C(O)=C(C(=O)c4ccco4)C3c3ccc(C)o3)sc2c1 (stereo unspecified) do in these assays?
hgDAF-12 ag: inactive; DAX1 inh-1: inactive; ssDAF-12 act: inactive; hcDAF-12 act: inactive; DAX1 inh-2: inactive

What do the screens show for `O=C1c2ccccc2NC(c2ccc(-c3cccs3)o2)N1O` (stereo unspecified)?
hgDAF-12 ag: 12; DAX1 inh-1: inactive; ssDAF-12 act: 1.0; hcDAF-12 act: 7.1; DAX1 inh-2: inactive; LXRb hcDAF ctr: inactive; hcDAF12 conf: 6.0

What do the screens show for `O=C(/C=C\c1ccccc1OC(=O)c1ccccc1F)c1cc2ccccc2o1`?
hgDAF-12 ag: inactive; DAX1 inh-1: 5.3; ssDAF-12 act: inactive; hcDAF-12 act: 7.3; DAX1 inh-2: inactive; LXRb hcDAF ctr: inactive; hcDAF12 conf: 5.9

What do the screens show for `CCC(C)c1ccccc1NC(=O)CN(C)CCOc1ccc(Cl)cc1` (stereo unspecified)?
hgDAF-12 ag: inactive; DAX1 inh-1: inactive; ssDAF-12 act: inactive; hcDAF-12 act: 9.2; DAX1 inh-2: inactive; LXRb hcDAF ctr: inactive; hcDAF12 conf: inactive

What do the screens show for `COc1ccc(N2CCN(CCNS(=O)(=O)c3cccs3)CC2)cc1`?
hgDAF-12 ag: inactive; ssDAF-12 act: inactive; hcDAF-12 act: inactive; DAX1 inh-2: inactive
